Laboratory results taken from PubChem BioAssay (NCATS).
Inconclusive results are not listed. The source made the active and inactive calls. Calls follow the shape of the dose curve; as a rule, active = well fitted cell-killing curve with a large enough effect; inconclusive = small, poorly fitted or top-dose-only effect, or effect the other way; inactive = no such curve, though single readings can be large or run the other way.

assay: Quantitative High-Throughput drug screen in 47 multiple myeloma cell lines against the NCATS MIPE library collection: KMS12PE_JCRB cell viability assay (AID 1918972); details: KMS12PE myeloma viability, CellTiter-Glo ATP, 48 h; series mostly up to 45.8 µM; viability: at the top concentration; also: nearly all actives have a fitted effect of over 30% in size
Outline: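 We plated 500 myeloma cells per well, pinned in MIPE 4.0 compounds, and incubated for 48 hours at 37C. ATP was then quantified with CellTiter-Glo, with DMSO and media-only wells defining 100% and 0%.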
Potency is read from the fitted curve at half-maximal effect.

SMILES | viability | Potency
c1ccc(CCCN2CCN(CCOC(c3ccccc3)c3ccccc3)CC2)cc1 | 76.5% (inactive) | 
N=c1c2c(-c3ccccc3)c(-c3ccccc3)n(Cc3ccccc3)c2ncn1C1CCC(O)CC1 (configuration not stated) |  | 2.64 µM (active)
CC(C)(O)C(=O)Nc1ccc([N+](=O)[O-])c(C(F)(F)F)c1 |  | 23.5 µM (active)
CCCC[N+]1(C)[C@H]2CC(OC(=O)[C@H](CO)c3ccccc3)C[C@H]1[C@H]1O[C@H]12 (some centres not stated) | 113% (inactive) | 
C=C1C[C@H]2[C@H]3CCC(=O)[C@@]3(C)CC[C@@H]2[C@@]2(C)C=CC(=O)C=C12 |  | 29.6 µM (active)
Clc1ccccc1C(c1ccccc1)(c1ccccc1)n1cccn1 | 116% (inactive) | 
CCNC(=O)CC1N=C(c2ccc(Cl)cc2)c2cc(OC)ccc2-n2c(C)nnc21 (configuration not stated) |  | 13.2 µM (active)
CCCCCC[C@H]1C(=O)O[C@H](C)[C@H](NC(=O)c2cccc(NC=O)c2O)C(=O)O[C@@H](C)[C@@H]1OC(=O)CC(C)C |  | 0.469 µM (active)
N#C[C@H](O[C@@H]1O[C@H](CO[C@@H]2O[C@H](CO)[C@H](O)[C@H](O)[C@H]2O)[C@H](O)[C@H](O)[C@H]1O)c1ccccc1 |  | 7.43 µM (active)
CN1CCN(c2ccc([N+](=O)[O-])c3no[n+]([O-])c23)CC1 |  | 16.6 µM (active)
C[C@]12CC[C@H]3[C@@H](CCC4=CC(=O)CC[C@@]43C)[C@H]1CC[C@H]2OC(=O)CCC1CCCC1 | 112% (inactive) | 
O=[N+]([O-])c1ncc[nH]1 | 87% (inactive) | 
COC[C@H]1OC(=O)c2coc3c2[C@@]1(C)C1=C(C3=O)[C@@H]2CC[C@H](O)[C@@]2(C)C[C@@H]1OC(C)=O |  | 6.62 µM (active)
C[C@]12Cc3cn[nH]c3C[C@@H]1CC[C@@H]1[C@H]2CC[C@@]2(C)[C@H]1CC[C@]2(C)O | 99.9% (inactive) | 
COc1ccc(C(=O)c2c(C)n(CCN3CCOCC3)c3cc(I)ccc23)cc1 |  | 20.9 µM (active)
CC(O)=C(C#N)C(=O)Nc1cc(Br)ccc1Br |  | 5.9 µM (active)
O=C(N[C@@H](COc1ccc2[nH]c(=O)[nH]c2c1)c1ccccc1)c1cccn(Cc2ccc(F)c(F)c2)c1=O |  | 18.7 µM (active)
C=C[C@@H]1CN2CCC1C[C@H]2[C@H](O)c1ccnc2ccccc12 (some centres not stated) |  | 6.62 µM (active)
Cc1c(C(=O)c2cccc3ccccc23)c2cccc3c2n1[C@H](CN1CCOCC1)CO3 |  | 7.43 µM (active)

assay: Quantitative High-Throughput drug screen in 47 multiple myeloma cell lines against the NCATS MIPE library collection: KMS20_JCRB cell viability assay (AID 1918973); details: CellTiter-Glo ATP, 48 h; series mostly up to 45.8 µM; viability (% of DMSO): at the top concentration; also: nearly all actives have a fitted effect of over 45% in size
Outline: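 Inhibition of cell viability is measured here. Each line was plated at 500 cells per well, treated with MIPE 4.0 drugs, kept 48 hours at 37C, then assayed for ATP content by CellTiter-Glo luminescence.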

SMILES | Potency | viability (% of DMSO)
c1ccc(CCCN2CCN(CCOC(c3ccccc3)c3ccccc3)CC2)cc1 | 13.2 µM (active) | 
N=c1c2c(-c3ccccc3)c(-c3ccccc3)n(Cc3ccccc3)c2ncn1C1CCC(O)CC1 (configuration not stated) | 2.64 µM (active) | 
COC1=C[C@@H]2[C@@H]3Cc4ccc(OC)c(O)c4[C@]2(CCN3C)CC1=O | 1.66 µM (active) | 
Clc1ccccc1C(c1ccccc1)(c1ccccc1)n1cccn1 |  | 108% (inactive)
N#C[C@H](O[C@@H]1O[C@H](CO[C@@H]2O[C@H](CO)[C@H](O)[C@H](O)[C@H]2O)[C@H](O)[C@H](O)[C@H]1O)c1ccccc1 | 18.7 µM (active) | 
CN1CCN(c2ccc([N+](=O)[O-])c3no[n+]([O-])c23)CC1 | 8.33 µM (active) | 
c1cc2c(cc1[C@H]1OC[C@H]3[C@H]1CO[C@H]3c1ccc3c(c1)OCO3)OCO2 |  | 93% (inactive)
O=[N+]([O-])c1ncc[nH]1 |  | 66.9% (inactive)
COC[C@H]1OC(=O)c2coc3c2[C@@]1(C)C1=C(C3=O)[C@@H]2CC[C@H](O)[C@@]2(C)C[C@@H]1OC(C)=O | 5.26 µM (active) | 
C[C@]12Cc3cn[nH]c3C[C@@H]1CC[C@@H]1[C@H]2CC[C@@]2(C)[C@H]1CC[C@]2(C)O |  | 129% (inactive)
COc1ccc(C(=O)c2c(C)n(CCN3CCOCC3)c3cc(I)ccc23)cc1 | 5.26 µM (active) | 
CC(O)=C(C#N)C(=O)Nc1cc(Br)ccc1Br | 6.62 µM (active) | 
O=C(N[C@@H](COc1ccc2[nH]c(=O)[nH]c2c1)c1ccccc1)c1cccn(Cc2ccc(F)c(F)c2)c1=O | 18.7 µM (active) | 
Cc1c(N)nc([C@H](CC(N)=O)NC[C@@H](N)C(N)=O)nc1C(=O)N[C@H](C(=O)N[C@@H](C)[C@H](O)[C@@H](C)C(=O)N[C@@H](C(=O)NCCc1nc(-c2nc(C(=O)NCCC[S+](C)C)cs2)cs1)[C@@H](C)O)C(O[C@H]1O[C@H](CO)[C@H](O)[C@@H](O)[C@@H]1O[C@H]1O[C@H](CO)[C@@H](O)[C@H](OC(N)=O)[C@H]1O)c1cnc[nH]1 (some centres not stated) | 0.935 µM (active) | 
C[C@H]1CCCC=CC2C[C@H](O)C[C@@H]2[C@H](O)C=CC(=O)O1 (some centres not stated) |  | 7.52% (inactive)
CC(C)(C)c1cc(C=C(C#N)C#N)cc(Br)c1O | 13.2 µM (active) | 
Cc1c(C(=O)c2cccc3ccccc23)c2cccc3c2n1[C@H](CN1CCOCC1)CO3 | 18.7 µM (active) | 
C[C@]12CC[C@H]3[C@@H](CCC4=CC(=O)CC[C@@]43C)[C@H]1CC[C@H]2O |  | 122% (inactive)
